# Article PMC4336329 (PLoS ONE, 2015)
# Screen size: about 310,000 compounds; about 14,000 (4.5%) showed an effect of 50% or more. Effects have a minus sign here. The sample as a whole holds a higher share of strong results than the screen did.
# Target: human ether-à-go-go-related gene (hERG) potassium channel (human, UniProt Q12809)
# Test: primary screen, population patch clamp on CHO cells stably expressing hERG; higher = less effect of the substance
# 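Note: peak tail current of the secondary pulse compared with the same well before compound.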
# human ether-à-go-go-related gene (hERG) potassium channel, sequence (Q12809 whole entry, looked up): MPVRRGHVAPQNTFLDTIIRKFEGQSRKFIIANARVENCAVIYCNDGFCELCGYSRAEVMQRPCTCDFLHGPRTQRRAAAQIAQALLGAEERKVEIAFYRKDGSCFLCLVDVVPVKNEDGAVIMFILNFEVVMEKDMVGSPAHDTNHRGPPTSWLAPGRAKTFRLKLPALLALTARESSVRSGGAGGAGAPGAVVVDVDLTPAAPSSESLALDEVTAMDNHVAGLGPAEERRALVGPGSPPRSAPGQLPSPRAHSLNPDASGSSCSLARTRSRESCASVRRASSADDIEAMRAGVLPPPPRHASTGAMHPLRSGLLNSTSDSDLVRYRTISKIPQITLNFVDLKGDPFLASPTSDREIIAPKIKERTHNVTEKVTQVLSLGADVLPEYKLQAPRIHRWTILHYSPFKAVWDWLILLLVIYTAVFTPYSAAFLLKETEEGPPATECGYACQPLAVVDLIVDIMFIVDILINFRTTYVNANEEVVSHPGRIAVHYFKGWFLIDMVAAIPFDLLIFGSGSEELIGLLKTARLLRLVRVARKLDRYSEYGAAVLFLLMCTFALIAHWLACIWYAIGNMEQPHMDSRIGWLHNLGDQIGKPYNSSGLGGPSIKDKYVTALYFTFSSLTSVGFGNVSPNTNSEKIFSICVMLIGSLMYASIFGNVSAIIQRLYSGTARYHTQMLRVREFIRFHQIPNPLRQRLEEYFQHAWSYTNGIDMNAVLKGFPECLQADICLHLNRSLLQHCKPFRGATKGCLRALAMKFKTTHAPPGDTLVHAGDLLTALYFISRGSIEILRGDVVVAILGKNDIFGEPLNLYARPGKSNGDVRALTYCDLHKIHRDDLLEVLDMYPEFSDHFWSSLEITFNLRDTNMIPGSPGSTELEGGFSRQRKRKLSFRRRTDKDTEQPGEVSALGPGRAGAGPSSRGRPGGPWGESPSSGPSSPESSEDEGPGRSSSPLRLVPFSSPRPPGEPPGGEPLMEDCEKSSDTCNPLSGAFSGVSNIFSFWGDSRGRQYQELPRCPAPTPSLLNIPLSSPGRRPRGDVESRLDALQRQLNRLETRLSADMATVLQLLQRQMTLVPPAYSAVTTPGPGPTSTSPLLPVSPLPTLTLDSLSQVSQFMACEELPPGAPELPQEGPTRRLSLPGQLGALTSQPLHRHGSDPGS
row,SMILES,"hERG current change (%, negative = inhibition) at 10uM"
1,O=[N+]([O-])c1cc([N+](=O)[O-])c2nonc2c1Nc1ccc(O)cc1,-56.9%
2,CC(=NCc1ccco1)c1c(O)n(-c2ccccc2)c(=O)[nH]c1=O,4.82%
3,CCOc1ccc(NC(=O)c2c3c(nc4ccccc24)CCC3)cc1,8.95%
4,Cc1ccc(C2=NN(CCC(=O)N3CCC4(CC3)OCCO4)C(=O)CC2)cc1,-57.5%
5,Cc1ccccc1NC(=O)NC1(C(=O)N2CCCC2)CCCCC1,9.33%
6,Cc1ccc(S(=O)(=O)N(CC(=O)NCc2ccncc2)C2CCCCC2)cc1,-63%
7,O=S(=O)(Nc1ccc(-c2nnc(SCc3ccc(Cl)cc3)o2)cc1)c1ccccc1,17.8%
8,Cc1c(C(=O)N/N=C/c2ccc(-c3ccccc3[N+](=O)[O-])o2)sc(N)c1C#N,12.1%
9,COc1ccc2cc(C(=O)C3CCCN(C(=O)c4cccnc4)C3)ccc2c1 (stereo not shown),-25.1%
10,CS(=O)(=O)c1ccc(C(=O)NC2CCCCC2)cc1,12.1%
11,COc1cccc(CC2(CO)CCN(Cc3ccc4cccc(F)c4n3)CC2)c1,-64.4%
12,COc1ccc(N=CC2=C(Nc3ccc(OC)cc3)c3c(C)nn(-c4ccccn4)c3CC2)cc1,-16.4%
13,COc1cccc(CN(C)C(=O)CCNC(=O)c2ccc(Br)cc2)c1,0.786%
14,Cc1csc(NC(=O)c2cccs2)n1,-1.76%
15,CN(C)c1ccc(C(CNC(=O)c2ccccc2F)c2c[nH]c3ccccc23)cc1 (stereo not shown),-8.6%
16,O=C(Cn1ncc2c([nH]c3ccccc32)c1=O)NCC1CCN(Cc2ccccc2F)CC1,-44.2%
17,COC(=O)[C@]1(CC(C)C)N[C@H](c2ccc(-c3ccc(F)cc3)cc2)[C@@H]2C(=O)N(C)C(=O)[C@@H]21.O=C(O)C(F)(F)F,-15.7%
18,Br.C=CCn1c(C)csc1=Nc1ccc(C(=O)O)cc1,13.5%
19,CCOc1ccc(CN2CCN(Cc3cn(CC)nc3C)CC2CCO)cc1 (stereo not shown),-62%
20,c1cncc(CNc2ncnc3sccc23)c1,17.8%

row,SMILES,"hERG current change (%, negative = inhibition) at 10uM"
1,CCCC(C)NC(=O)c1nc(-c2ccccc2)n(-c2ccccc2)n1 (stereo not shown),-55.7%
2,Cc1ccn2c(NC(=O)c3ccco3)c(-c3ccccc3)nc2c1,-23.7%
3,COc1ccc(-c2csc(NC(=O)c3ccc(S(=O)(=O)N4CCc5ccccc5C4)cc3)n2)c(OC)c1,23%
4,O=C(CNC(=O)/C(=C/c1ccccc1)NC(=O)c1ccc(Br)cc1)OCc1ccccc1,-64%
5,O=C(NCc1cccc(F)c1)C1CCC(=O)N(CCc2cccc(F)c2)C1 (stereo not shown),-30.7%
6,COc1ccc(C(=O)NCCc2nc3cc([N+](=O)[O-])ccc3n2C)cc1,-39.9%
7,CC1CCCC(C)N1CCCNC(=O)c1ccc2nc(N3CCCCC3)sc2c1 (stereo not shown),-38%
8,CC(C)CC(NS(=O)(=O)c1cccc(C(=O)O)c1)C(=O)O (stereo not shown),44.6%
9,Cc1ccc(OCC(O)CN2CCOCC2)cc1C.Cl (stereo not shown),17.7%
10,Cc1cc(OC(C)C(=O)N[C@H](C(=O)O)c2ccccc2)c2c3c(c(=O)oc2c1)CCC3 (stereo partly shown),-3.23%
11,OCCC1CN(Cc2cccc3c2OCO3)CCN1C1CCCC1 (stereo not shown),-20.4%
12,CNC(=O)CCCN1C(=O)c2ccccc2Sc2ncccc21,23.9%
13,CC(C)c1ccccc1OCCNC(=O)c1cncc(Br)c1,-60.6%
14,Cc1ccc(S(=O)(=O)N(C)C)cc1NC(=O)COC(=O)C1CCCC1,3.16%
15,CC1C(c2ccccc2)C(C#N)(C#N)C2(C#N)C(=O)NC1(N)C2C (stereo not shown),-3.25%
16,NC(=O)c1ccccc1NC(=O)N1CCOCC1,-2.02%
17,CCn1cc(CN2CCC(C(=O)Nc3cccc(-c4cccc(Cl)c4)c3)CC2)c(C)n1,-78.9%
18,OCC1(CCc2ccccc2)CCN(Cc2ccccc2Cl)CC1,-86%
19,O=C1CC(N2CCN(c3ccc(F)cc3)CC2)C(=O)N1Cc1cccs1 (stereo not shown),-42.5%
20,O=C(CN1CCN(Cc2ccccc2Cl)CC1)N/N=C/C=C/c1ccccc1[N+](=O)[O-],-71.6%

row,SMILES,"hERG current change (%, negative = inhibition) at 10uM"
1,CC(=O)O.Cc1nc2nc(CSc3nnc(C)s3)cc(=O)n2[nH]1,13.9%
2,COc1cccc(NC(=O)CSc2nnc(Cc3cccn3C)n2-c2ccc(F)cc2)c1,-15.5%
3,O=C(CCNS(=O)(=O)c1ccc(Cl)cc1)N1CCOCC1,22.4%
4,OCCC1CN(Cc2cccn2-c2ccccn2)CCN1Cc1ccccc1 (stereo not shown),-76.5%
5,O=[N+]([O-])c1ccc(CN2CCSCC2)cc1,15.5%
6,CNC(=S)NNC(=O)Cc1ccc(O)cc1,-3.23%
7,CN(C)CCCN(C(=O)c1ccc(S(=O)(=O)N2CCOCC2)cc1)c1nc2cc3c(cc2s1)OCO3.Cl,-61.4%
8,CN1CCNC(=O)C1CC(=O)N1CC=C(c2ccc(F)cc2)CC1 (stereo not shown),-3.88%
9,CC(=C1C(=O)c2ccccc2C1=O)N1CCN(Cc2ccccc2)CC1,-26.6%
10,O=C(Cc1ccccc1)NCC(=O)N1CCCCCC1,9.71%
11,CC(=O)N1CCCC(C(=O)c2ccc(Oc3ccccc3)cc2)C1 (stereo not shown),-5.43%
12,COc1ccc(-n2nc(C(=O)NCC(=O)NCc3ccccc3OC)c3ccccc3c2=O)cc1,-69.5%
13,O=C(c1ccc(F)cc1)N1CCN(C(=O)c2ccc([N+](=O)[O-])cc2)CC1,-63.2%
14,COc1ccc2[nH]c(=O)c(CN(C(=O)c3cccnc3)c3cccc(C)c3)cc2c1,11.5%
15,OCCC1CN(Cc2cccs2)CCN1Cc1ccccc1 (stereo not shown),-20.9%
16,O=C(Cc1ccccc1)NCc1ccc2c(c1)OCO2,3.22%
17,Cc1ccc2[nH]c(SCC(=O)N3CCOCC3)nc2c1C,8.6%
18,c1ccc(C2Nc3cccc4cccc(c34)N2)cc1,14%
